High-throughput results deposited in PubChem BioAssay by National Center for Advancing Translational Sciences (NCATS).
Shown are actives, neighbours in structure and some others; about 10% of the full set was active somewhere.
PNC inhibitor: High Content Assay for Compounds that inhibit the Assembly of the Perinucleolar Compartment; actives 3.1% (n = 140,000); activity change (PNC), negative = inhibition, % at 10 µM; PC3M PTB-GFP, PNC prevalence imaging, 16 h; hits give low values; AID 2417, 2010;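 active means readout at or below -70, meaning at least 70% loss of cells showing the perinucleolar compartment, a nuclear body marking cancer cells; inconclusive means readout between -30 and a set limit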;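 further: plate controls were DMSO wells for no effect and camptothecin positive control wells for full effect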
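PC3M cells stably expressing PTB-GFP, 750–1000 cells/well, treated 16 h at 37 °C with compound (23 nl of library stock), in duplicate. After paraformaldehyde fixation and Hoechst stain, imaged at 20x; PNC prevalence scored by image analysis.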
ALDH1A1 block: qHTS Assay for Inhibitors of Aldehyde Dehydrogenase 1 (ALDH1A1) | Aldehyde dehydrogenase 1A1 (Homo sapiens), P00352 | actives 7.3% (n = 220,000) | Potency, µM (doses to about 75.3 µM), inactives show top-dose activity, negative = inhibition, usual class: inhibitors | AID 1030, 2008 | Purified ALDH1A1, NADH fluorescence, propionaldehyde substrate; active means well fitted inhibition curve with a large enough effect, not every such curve was filed as active; inconclusive means small, poorly fitted or top-dose-only effect, or another doubt; inactive means no such curve, though single readings can be large or run the other way;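 further: potency means the concentration at half of the fitted maximal effect; plate controls were no enzyme wells and a reference inhibitor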
GLA inh pH 4.5: qHTS Assay for Inhibitors of Human alpha-Galactosidase at pH 4.5 | Alpha-galactosidase A (Homo sapiens), P06280 | purified enzyme, 4-MU-alpha-Gal fluorescence, pH 4.5 | activity change, negative = inhibition, % at 105 µM | 230,000 tested, under 10 active;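 further: 0% = full activity with enzyme and -100% = basal without enzyme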
GLA spleen mod: qHTS Assay for Inhibitors and Activators of Human alpha-Galactosidase From Spleen Homogenate. Alpha-galactosidase A (Homo sapiens), P06280. Potency, µM (highest dose often 80 µM), without a hit: top-dose activity change, negative = inhibition, usual class: inhibitors. AID 2107, 2009. human spleen homogenate, 4MU-alpha-Gal fluorescence, 40 min. actives 0.008% (n = 240,000);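 further: potency means the concentration at half of the fitted maximal effect; 0% = enzyme with vehicle and -100% = no enzyme basal signal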
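Spleen homogenate 1 ug + cpd (titration) + 4-MU-alpha-D-galactopyranoside 1 mM; 37C 40 min; 50 mM citrate/phosphate pH 5.0, 0.01% Tween-20; stop pH 10; fluorescence 365/440; AC50 via Hill.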
12-hLO inh: qHTS Assay for Inhibitors of 12-hLO (12-human lipoxygenase); Polyunsaturated fatty acid lipoxygenase ALOX12 (Homo sapiens), P18054; purified 12-hLO, xylenol orange hydroperoxide absorbance; Potency, µM (top dose mostly 57.1 µM), for the others: at the top dose activity change, negative = inhibition, usual class: inhibitors; actives 0.12% (n = 150,000); further: potency means the concentration at half of the fitted maximal effect; nearly all actives have a fitted effect of over 55% in size
Target sequence (P18054 whole entry, looked up): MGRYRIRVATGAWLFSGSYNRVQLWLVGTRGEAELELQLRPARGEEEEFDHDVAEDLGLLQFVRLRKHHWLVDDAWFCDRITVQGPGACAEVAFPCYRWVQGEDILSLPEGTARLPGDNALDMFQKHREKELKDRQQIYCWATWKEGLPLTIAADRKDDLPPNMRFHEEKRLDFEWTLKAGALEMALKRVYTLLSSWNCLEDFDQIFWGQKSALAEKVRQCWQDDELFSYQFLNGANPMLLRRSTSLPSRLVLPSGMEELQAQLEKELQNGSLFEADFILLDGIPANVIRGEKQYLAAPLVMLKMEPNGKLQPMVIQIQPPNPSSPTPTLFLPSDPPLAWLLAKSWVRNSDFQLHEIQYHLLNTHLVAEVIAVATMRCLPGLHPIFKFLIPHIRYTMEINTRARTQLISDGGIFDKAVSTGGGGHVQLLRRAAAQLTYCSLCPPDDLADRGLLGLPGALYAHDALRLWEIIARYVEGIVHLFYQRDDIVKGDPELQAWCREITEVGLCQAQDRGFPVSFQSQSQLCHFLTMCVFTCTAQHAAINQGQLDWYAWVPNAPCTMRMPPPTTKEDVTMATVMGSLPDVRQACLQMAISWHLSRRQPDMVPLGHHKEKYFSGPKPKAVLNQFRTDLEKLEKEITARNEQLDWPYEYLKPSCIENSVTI
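Purified human 12hLO (150 nM final) was preincubated with compounds for 15 min at room temperature in 25 mM Hepes pH 7.0, 0.01% Triton X-100, then reacted with 40 uM arachidonic acid for 30 min. Hydroperoxide was detected with ferrous iron/xylenol orange.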
HPGD inh: qHTS Assay for Inhibitors of HPGD (15-Hydroxyprostaglandin Dehydrogenase); 15-hydroxyprostaglandin dehydrogenase [NAD(+)] (Homo sapiens), P15428; purified HPGD, NADH fluorescence kinetic, PGE2 substrate; Potency, µM, for inactives: top-dose activity change, negative = inhibition, usual class: inhibitors; actives 4.3% (n = 150,000); active means well fitted inhibition curve with a large enough effect, not every such curve was filed as active; inconclusive means small, poorly fitted or top-dose-only effect, or another doubt; inactive means no such curve, though single readings can be large or run the other way; further: potency means the concentration at half of the fitted maximal effect
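20 nM HPGD preincubated 15 min at room temperature with compound in 50 mM Tris-HCl pH 8, 0.01% Tween 20. Started with 1 mM NAD+ and 30 uM prostaglandin E2; NADH fluorescence (360/450 nm) read 5 times over 30-s intervals, last minus first.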
An asterisk follows results filed as active; ? = inconclusive; nt = no result shown; [ ] = dose if it differs, or a comment. Unless noted, the call rests on the fitted dose curve; in most records, active means well fitted curve in the direction sought with a large enough effect; inconclusive means small, poorly fitted or top-dose-only effect, or another doubt; inactive means no such curve, though single readings can be large; an effect the other way counts as inactive or inconclusive. Unless noted, on the % scale 0 is the no-effect control and ±100 the full control effect.

SMILES	PNC inhibitor	ALDH1A1 block	GLA inh pH 4.5	GLA spleen mod	12-hLO inh	HPGD inh
CC(C)(C)C(=O)Cn1ncc(Br)c(Br)c1=O	nt	7.9µM*	5	0%	nt	nt
O=C(Nc1ccccc1)OC1CCCCc2cccnc21 (centres undefined)	nt	nt	1	-8%	nt	nt
CCOC(=O)c1cc(-c2cccs2)nn1CCC#N	?	14µM*	-3	1%	-4%	-14%
COC(=O)[C@@]1(Cc2ccc(OC)cc2)[C@H]2c3cc(C(=O)N4CCCC4)n(CCc4ccc(O)c(OC)c4)c3C[C@H]2CN1C(=O)c1ccccc1	nt	0%	-10	4%	-22%	-5%
COc1ccc(-c2n[nH]c(=S)n2C2CCCCC2)cc1	?	?	-14	4%	-26%	18µM*
O=C(NCc1ccco1)c1ccc(Oc2ccccc2)cc1	?	?	4	9%	3%	28µM*
Cc1cc(N2CCN(C)CC2)nc2ccc(NC(=S)N3CCN(c4ccccn4)CC3)cc12	nt	13µM*	7	-6%	nt	nt
NC(=O)C1CCN(CC(=O)NC2CCCc3ccccc32)CC1 (centres undefined)	nt	14%	-3	-16%	nt	nt
COc1ccc(OCc2nnc(SCC(=O)N(C)Cc3ccccc3)n2N)cc1	nt	8.9µM*	0	1%	nt	nt
Cn1cc([N+](=O)[O-])c(C(=O)Nc2ccc(C3CCCCC3)cc2)n1	nt	?	4	-1%	nt	nt
COc1ccc2[nH]cc(CCNC(C)=O)c2c1	nt	-2%	0	9%	-3%	?
CCOC(=O)Cn1cc(/C=C/[N+](=O)[O-])c2ccccc21	nt	?	6	0%	nt	nt
Cc1cc(OCC(=O)NC(C)C)cc(C)c1Cl	-100*	-6%	-6	8%	2%	-23%
CCc1ccc(Nc2cc(=O)n(C3CCCCC3)c(=O)[nH]2)cc1	18	1.3µM*	-9	4%	-7%	2%
COc1ccc(CC(=O)NNC(=S)Nc2ccccc2)cc1Br	-1	?	10	-1%	-23%	-25%
CCOC(=O)C1(Cc2ccccc2)CCN(Cc2ccc3c(c2)OCCO3)CC1	nt	?	-13	11%	nt	nt
CNc1nc(-c2ccccc2C(F)(F)F)nc2ccccc12	nt	3%	2	-7%	6%	-9%
Cc1nc2c3cc(F)ccc3n(Cc3ccc(F)cc3)c2s1	80	-10%	-12	11%	-1%	-16%
c1ccc(-n2c(SCC3CCCCO3)nnc2-c2cnccn2)cc1 (centres undefined)	-28	?	0	3%	-4%	28µM*
CC(=C/c1ccccc1)/C=N/Nc1nc(N2CCCCC2)nc(N2CCCCC2)n1	-11	7%	-1	2%	2%	-20%
COC(=O)c1ccc(N2C(=O)CC(SCCN)C2=O)cc1 (centres undefined)	1	13µM*	8	5%	-1%	-6%
NS(=O)(=O)c1cccc2c1c([N+](=O)[O-])cc1nc(O)c(O)nc12	nt	-3%	1	5%	-16%	16µM*
CC(C)c1onc(C(=O)N2CCC(C(N)=O)CC2)c1[N+](=O)[O-]	nt	nt	-4	-5%	nt	nt
O=[N+]([O-])c1ccccc1S(=O)(=O)N1CCN(Cc2ccc3c(c2)OCO3)CC1	nt	?	-4	3%	nt	nt
COc1ccccc1NCC(=O)N/N=C/C=C/c1ccccc1	42	14µM*	8	3%	-4%	-16%
SMILES	PNC inhibitor	ALDH1A1 block	GLA inh pH 4.5	GLA spleen mod	12-hLO inh	HPGD inh
COCCNCc1nc2sc(C)c(-c3ccccc3)c2c(=O)[nH]1	nt	nt	1	3%	nt	nt
Cc1cccc(/C=N/n2c(-c3ccncc3)n[nH]c2=S)c1	?	-13%	-3	-3%	-1%	16µM*
COc1ccc(-c2nn(-c3ccccc3)cc2/C=C2/SC(=S)N(Cc3ccco3)C2=O)c(C)c1	23	-9%	1	-10%	1%	-9%
CCN(CC)c1ccc(/C=N/N2C(=O)c3ccccc3C2=O)cc1	-9	?	-13	4%	1%	-19%
Cc1ccc(N2C(=O)CC(N3CCc4ccccc43)C2=O)cc1Cl (centres undefined)	nt	2%	2	1%	nt	nt
Cc1ccc(-n2nnc3c(=O)n(Cc4cccc(C)c4)cnc32)cc1	-18	4%	4	-6%	-3%	4µM*
CSc1nsc(/C=C/Nc2ccc(C)cc2)c1C#N	-11	7.5µM*	5	9%	-30%	14µM*
CSC1=N/C(=C\c2ccc(C)cc2)C(=O)S1	?	?	-7	5%	-8%	-18%
Cc1ccccc1-n1c(C)nnc1SCC(=O)N1CCc2ccccc2C1	-107*	-6%	1	-1%	-2%	-30%
COC(=O)c1ccccc1NC(=S)N(Cc1ccc2c(c1)OCO2)Cc1cc2ccc(OC)cc2[nH]c1=O	14	?	-17	-4%	-1%	-11%
O=C(COc1ccc(C(=S)N2CCOCC2)cc1Cl)Nc1ccccc1Cl	nt	18µM*	3	1%	nt	nt
O=C(c1ccccc1)N(Cc1nc2ccccc2c(=O)[nH]1)C1CCCCC1	nt	3.5µM*	3	7%	nt	nt
O=C(CCCN1C(=O)/C(=C/c2ccccc2Cl)SC1=S)Nc1ccccn1	17	-2%	2	-4%	0%	16µM*
Cc1ccccc1N1Cc2ccccc2C1	-28	28µM*	4	-13%	-1%	?
Cc1cc(Cl)c(OCCOCCN2CCCCC2)c(Br)c1	-102*	?	-9	-1%	-6%	-12%
O=C(CCCCCCCC(=O)c1ccccc1)c1ccccc1	nt	3%	nt	8%	nt	nt
NS(=O)(=O)c1cccc2c1c([N+](=O)[O-])cc1[nH]c(=O)c(=O)[nH]c12	nt	-3%	-14	?	-9%	16µM*
Cc1ccc(C)c(/C(O)=C2\C(=O)C(=O)N(Cc3cccnc3)C2c2cccnc2)c1 (centres undefined)	5	?	1	9%	-11%	25µM*
O=C(CSc1nc(Nc2ccccc2)nc(N2CCOCC2)n1)N1CCCC1	?	-6%	-1	28%	7%	-10%
COC(=O)c1cccc(Oc2nc3c(c(=O)n(C)c(=O)n3C)n2C(C)C)c1	-97*	0%	-11	3%	5%	-7%
